Measured values from article PMC7862700, “An all-to-all approach to the identification of sequence-specific readers for epigenetic DNA modifications on cytosine”.

How the values were obtained:
Test in all cases: DAPPL (digital affinity profiling via proximity ligation, sequencing); 10 mM Tris-HCl pH 7.5, 50 mM NaCl, 1 mM DTT, 4% glycerol, room temperature, 30 min; GST-TFs on glutathione beads, 16-mer random dsDNA library, 0.1% formaldehyde crosslink after washing; high values mean tight binding
[1] = target: T1, FLI1 (Homo sapiens, UniProt Q01543 1-452); conditions: protein: recombinant; tags: N-terminal GST; dsDNA, one strand shown
T1 sequence: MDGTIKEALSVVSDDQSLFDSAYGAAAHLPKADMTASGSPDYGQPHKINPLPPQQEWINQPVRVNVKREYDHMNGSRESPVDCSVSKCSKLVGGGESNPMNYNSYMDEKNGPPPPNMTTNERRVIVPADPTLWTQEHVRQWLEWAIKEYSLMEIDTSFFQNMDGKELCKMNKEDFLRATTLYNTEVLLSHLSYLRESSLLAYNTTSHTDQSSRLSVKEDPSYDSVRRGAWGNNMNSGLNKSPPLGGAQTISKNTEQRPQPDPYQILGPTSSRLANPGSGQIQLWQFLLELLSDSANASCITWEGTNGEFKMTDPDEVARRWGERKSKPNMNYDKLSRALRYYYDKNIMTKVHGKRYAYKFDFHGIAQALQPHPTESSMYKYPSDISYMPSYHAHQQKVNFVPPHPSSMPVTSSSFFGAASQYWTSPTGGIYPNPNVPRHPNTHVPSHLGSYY
Outline: (§1)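 After expression in yeast as GST fusions, human transcription factors were bound to glutathione beads, DNA-barcoded and mixed with a tag-only sample. The pools were incubated with 200 nmole of a 16-mer random double-stranded DNA library in Tris/NaCl/DTT/glycerol buffer (30 min, room temperature), washed and crosslinked with 0.1% formaldehyde. Proximity ligation with BsaI/T4 ligase ran for 1 h at 37 °C, before PCR amplification and sequencing on an Illumina NextSeq500. Binding signal is a hexamer's read frequency for a factor divided by its frequency for the tag-only sample.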

[2] = target: T2, ELK1 (Homo sapiens, UniProt P19419 1-428); conditions: protein: recombinant; tags: N-terminal GST; dsDNA, one strand shown
T2 sequence: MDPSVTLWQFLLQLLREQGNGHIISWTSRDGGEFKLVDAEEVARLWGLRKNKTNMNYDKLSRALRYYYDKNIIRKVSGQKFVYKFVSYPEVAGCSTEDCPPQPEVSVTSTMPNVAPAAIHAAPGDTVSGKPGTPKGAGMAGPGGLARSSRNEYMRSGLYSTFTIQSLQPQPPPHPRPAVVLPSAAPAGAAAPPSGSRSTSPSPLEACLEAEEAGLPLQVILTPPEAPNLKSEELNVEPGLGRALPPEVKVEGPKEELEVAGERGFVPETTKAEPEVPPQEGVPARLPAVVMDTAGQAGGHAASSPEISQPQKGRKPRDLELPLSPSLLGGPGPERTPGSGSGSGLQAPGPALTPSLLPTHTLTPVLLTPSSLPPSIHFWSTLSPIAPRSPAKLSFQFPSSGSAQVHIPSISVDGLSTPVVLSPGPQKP
Outline: as §1

[3] = target: T3, GABPA (Homo sapiens, UniProt Q06546 1-454); conditions: protein: recombinant; tags: N-terminal GST; dsDNA, one strand shown
T3 sequence: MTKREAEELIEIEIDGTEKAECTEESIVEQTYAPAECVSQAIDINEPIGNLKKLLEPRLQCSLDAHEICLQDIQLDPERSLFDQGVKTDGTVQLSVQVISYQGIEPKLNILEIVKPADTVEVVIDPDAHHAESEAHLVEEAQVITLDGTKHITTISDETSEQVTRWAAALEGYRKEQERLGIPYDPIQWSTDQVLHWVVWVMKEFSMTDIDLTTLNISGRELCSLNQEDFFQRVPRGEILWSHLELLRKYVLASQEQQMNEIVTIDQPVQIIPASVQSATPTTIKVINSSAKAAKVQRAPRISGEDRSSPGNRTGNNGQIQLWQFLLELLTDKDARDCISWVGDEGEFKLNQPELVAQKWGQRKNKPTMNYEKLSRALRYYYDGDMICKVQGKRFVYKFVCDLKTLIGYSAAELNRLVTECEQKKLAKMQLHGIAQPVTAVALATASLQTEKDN
Outline: as §1

[4] = target: T4, ERG (Homo sapiens, UniProt P11308 1-479); conditions: protein: recombinant; tags: N-terminal GST; dsDNA, one strand shown
T4 sequence: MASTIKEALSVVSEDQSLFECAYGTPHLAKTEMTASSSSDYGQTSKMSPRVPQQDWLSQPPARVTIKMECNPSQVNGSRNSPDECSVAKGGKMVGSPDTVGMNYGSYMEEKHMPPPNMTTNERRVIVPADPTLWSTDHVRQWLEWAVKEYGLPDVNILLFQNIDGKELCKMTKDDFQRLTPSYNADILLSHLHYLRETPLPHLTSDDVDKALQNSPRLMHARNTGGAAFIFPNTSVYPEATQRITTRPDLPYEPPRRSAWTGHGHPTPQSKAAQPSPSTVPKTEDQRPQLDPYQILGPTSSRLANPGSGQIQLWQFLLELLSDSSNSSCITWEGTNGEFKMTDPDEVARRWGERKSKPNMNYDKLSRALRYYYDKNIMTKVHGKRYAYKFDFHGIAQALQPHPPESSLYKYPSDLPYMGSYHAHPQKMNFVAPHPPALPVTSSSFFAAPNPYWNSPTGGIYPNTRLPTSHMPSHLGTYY
Outline: as §1

[5] = target: ELF1 (Homo sapiens, UniProt P32519 1-619); conditions: protein: recombinant; tags: N-terminal GST; dsDNA, one strand shown
Chain of ELF1 (P32519 whole entry): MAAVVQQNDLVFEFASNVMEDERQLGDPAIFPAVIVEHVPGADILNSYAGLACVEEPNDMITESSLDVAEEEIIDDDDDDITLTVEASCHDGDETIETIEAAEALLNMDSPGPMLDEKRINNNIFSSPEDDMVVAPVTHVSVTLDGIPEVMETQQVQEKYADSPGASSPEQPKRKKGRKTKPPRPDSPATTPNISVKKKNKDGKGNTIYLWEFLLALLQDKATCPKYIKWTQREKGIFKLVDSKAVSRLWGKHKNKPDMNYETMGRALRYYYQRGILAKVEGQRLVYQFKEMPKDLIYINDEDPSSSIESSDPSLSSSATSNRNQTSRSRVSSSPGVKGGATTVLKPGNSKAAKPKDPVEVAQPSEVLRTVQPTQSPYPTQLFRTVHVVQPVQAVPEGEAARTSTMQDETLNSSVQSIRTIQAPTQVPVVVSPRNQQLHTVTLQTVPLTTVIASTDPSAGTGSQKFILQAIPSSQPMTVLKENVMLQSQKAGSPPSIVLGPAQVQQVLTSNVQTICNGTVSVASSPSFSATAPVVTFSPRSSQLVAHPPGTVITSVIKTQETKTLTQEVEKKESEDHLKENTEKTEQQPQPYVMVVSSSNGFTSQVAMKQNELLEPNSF
Outline: as §1

[6] = target: T5, EHF (Homo sapiens, UniProt Q9NZC4 1-300); conditions: protein: recombinant; tags: N-terminal GST; dsDNA, one strand shown
T5 sequence: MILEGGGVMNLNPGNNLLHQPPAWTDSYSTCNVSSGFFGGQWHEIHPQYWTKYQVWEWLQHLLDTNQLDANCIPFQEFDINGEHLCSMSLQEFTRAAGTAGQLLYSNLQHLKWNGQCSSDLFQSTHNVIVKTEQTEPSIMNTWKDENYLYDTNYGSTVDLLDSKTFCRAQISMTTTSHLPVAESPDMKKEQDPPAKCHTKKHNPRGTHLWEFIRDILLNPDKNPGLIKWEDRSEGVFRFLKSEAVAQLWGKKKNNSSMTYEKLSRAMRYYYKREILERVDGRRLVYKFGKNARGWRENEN
Outline: as §1

[7] = target: SPI1 (Homo sapiens, UniProt P17947 1-270); conditions: protein: recombinant; tags: N-terminal GST; dsDNA, one strand shown
Outline: as §1

[8] = target: SPIB (Homo sapiens, UniProt Q01892 1-262); conditions: protein: recombinant; tags: N-terminal GST; dsDNA, one strand shown
Chain of SPIB (Q01892 whole entry): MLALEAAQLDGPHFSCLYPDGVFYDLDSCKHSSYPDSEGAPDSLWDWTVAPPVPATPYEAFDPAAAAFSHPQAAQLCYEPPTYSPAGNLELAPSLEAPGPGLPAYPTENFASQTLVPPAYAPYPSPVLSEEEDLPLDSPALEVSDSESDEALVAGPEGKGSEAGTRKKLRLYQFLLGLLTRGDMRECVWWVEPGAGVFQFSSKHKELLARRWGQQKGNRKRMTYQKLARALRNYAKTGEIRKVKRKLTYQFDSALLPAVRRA
Outline: as §1

[9] = target: T6, ELK3 (Homo sapiens, UniProt P41970 1-407); conditions: protein: recombinant; tags: N-terminal GST; dsDNA, one strand shown
T6 sequence: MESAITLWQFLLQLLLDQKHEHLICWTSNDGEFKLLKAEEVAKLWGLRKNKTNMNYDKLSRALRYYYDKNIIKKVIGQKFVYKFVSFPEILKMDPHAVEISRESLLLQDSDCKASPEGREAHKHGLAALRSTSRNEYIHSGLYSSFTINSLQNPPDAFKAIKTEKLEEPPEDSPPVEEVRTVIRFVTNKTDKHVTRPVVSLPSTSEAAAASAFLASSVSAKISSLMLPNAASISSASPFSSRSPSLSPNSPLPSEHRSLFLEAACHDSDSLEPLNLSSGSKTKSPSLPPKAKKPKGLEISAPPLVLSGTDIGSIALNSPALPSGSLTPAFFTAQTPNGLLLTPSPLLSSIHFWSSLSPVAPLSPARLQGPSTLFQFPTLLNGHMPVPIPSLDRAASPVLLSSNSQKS
Outline: as §1

[10] = target: T7, FEV (Homo sapiens, UniProt Q99581 1-238); conditions: protein: recombinant; tags: N-terminal GST; dsDNA, one strand shown
T7 sequence: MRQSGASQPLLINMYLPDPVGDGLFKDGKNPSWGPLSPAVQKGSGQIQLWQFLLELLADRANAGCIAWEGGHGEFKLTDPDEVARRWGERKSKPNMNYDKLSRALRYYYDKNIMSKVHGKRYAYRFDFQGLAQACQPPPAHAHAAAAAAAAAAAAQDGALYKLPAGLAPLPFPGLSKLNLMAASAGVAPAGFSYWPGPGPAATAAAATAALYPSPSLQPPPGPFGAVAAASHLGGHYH
Outline: as §1

[11] = target: ETV5 (Homo sapiens, UniProt P41161 1-510); conditions: protein: recombinant; tags: N-terminal GST; dsDNA, one strand shown
Chain of ETV5 (P41161 whole entry): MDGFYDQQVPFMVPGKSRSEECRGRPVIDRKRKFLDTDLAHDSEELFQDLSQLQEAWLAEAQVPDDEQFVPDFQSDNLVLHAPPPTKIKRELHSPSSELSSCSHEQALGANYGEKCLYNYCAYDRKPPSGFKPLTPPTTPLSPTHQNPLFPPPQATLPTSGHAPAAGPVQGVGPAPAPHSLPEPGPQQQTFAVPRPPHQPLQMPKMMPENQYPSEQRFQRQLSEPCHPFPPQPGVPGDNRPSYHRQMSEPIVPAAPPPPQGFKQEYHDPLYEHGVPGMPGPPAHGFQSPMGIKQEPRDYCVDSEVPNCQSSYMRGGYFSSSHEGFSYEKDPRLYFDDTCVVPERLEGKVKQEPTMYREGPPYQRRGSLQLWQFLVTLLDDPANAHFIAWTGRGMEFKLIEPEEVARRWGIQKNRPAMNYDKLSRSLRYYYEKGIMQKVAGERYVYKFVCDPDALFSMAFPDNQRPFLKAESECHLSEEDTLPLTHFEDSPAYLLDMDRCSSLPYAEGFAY
Outline: as §1

[12] = target: HSF1 (Homo sapiens, UniProt Q00613 1-529); conditions: protein: recombinant; tags: N-terminal GST; chain copies: 3; dsDNA, one strand shown
Chain of HSF1 (Q00613 whole entry): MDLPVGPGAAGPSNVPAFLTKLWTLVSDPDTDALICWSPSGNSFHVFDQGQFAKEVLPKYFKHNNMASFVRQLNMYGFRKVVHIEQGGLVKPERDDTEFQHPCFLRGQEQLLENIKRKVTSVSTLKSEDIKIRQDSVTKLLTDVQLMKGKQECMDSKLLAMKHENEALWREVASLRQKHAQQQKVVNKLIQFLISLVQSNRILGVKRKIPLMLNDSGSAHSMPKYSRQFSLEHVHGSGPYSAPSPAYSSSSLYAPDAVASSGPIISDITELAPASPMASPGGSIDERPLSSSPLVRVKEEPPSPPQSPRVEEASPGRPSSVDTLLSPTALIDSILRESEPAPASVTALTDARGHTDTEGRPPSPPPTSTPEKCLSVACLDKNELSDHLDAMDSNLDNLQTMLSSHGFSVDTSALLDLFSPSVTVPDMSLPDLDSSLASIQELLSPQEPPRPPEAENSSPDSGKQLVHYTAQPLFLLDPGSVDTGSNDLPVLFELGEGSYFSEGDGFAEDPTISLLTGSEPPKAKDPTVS
Outline: as §1

[13] = target: T8, SPIC (Homo sapiens, UniProt Q8N5J4 1-248); conditions: protein: recombinant; tags: N-terminal GST; dsDNA, one strand shown
T8 sequence: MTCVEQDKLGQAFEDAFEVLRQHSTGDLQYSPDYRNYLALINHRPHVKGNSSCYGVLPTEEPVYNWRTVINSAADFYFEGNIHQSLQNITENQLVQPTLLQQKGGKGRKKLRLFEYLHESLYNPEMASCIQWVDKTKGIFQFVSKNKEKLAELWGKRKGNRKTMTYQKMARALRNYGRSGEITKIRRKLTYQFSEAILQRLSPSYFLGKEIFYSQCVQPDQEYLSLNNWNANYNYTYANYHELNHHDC
Outline: as §1

[14] = target: ELF4 (Homo sapiens, UniProt Q99607 1-663); conditions: protein: recombinant; tags: N-terminal GST; dsDNA, one strand shown
Chain of ELF4 (Q99607 whole entry): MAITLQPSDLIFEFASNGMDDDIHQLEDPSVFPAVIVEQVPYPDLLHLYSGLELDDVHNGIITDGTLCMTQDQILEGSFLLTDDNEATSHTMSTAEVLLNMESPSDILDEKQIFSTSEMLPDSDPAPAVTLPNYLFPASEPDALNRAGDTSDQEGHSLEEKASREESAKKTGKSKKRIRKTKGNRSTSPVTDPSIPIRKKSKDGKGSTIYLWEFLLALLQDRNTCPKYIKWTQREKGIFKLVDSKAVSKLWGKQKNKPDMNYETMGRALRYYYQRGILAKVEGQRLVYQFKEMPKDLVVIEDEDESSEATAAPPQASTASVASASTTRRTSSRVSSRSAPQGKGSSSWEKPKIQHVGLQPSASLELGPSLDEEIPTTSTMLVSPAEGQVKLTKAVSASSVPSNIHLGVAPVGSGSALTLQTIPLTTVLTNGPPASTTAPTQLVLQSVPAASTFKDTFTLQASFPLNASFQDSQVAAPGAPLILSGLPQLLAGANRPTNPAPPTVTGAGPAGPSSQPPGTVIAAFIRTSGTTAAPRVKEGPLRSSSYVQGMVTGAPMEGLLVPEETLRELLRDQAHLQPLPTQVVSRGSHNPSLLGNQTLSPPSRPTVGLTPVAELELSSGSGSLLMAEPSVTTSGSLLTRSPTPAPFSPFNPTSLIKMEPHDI
Outline: as §1

[15] = target: T9, ELK4 (Homo sapiens, UniProt P28324-2 1-405); conditions: protein: recombinant; tags: N-terminal GST; dsDNA, one strand shown
T9 sequence: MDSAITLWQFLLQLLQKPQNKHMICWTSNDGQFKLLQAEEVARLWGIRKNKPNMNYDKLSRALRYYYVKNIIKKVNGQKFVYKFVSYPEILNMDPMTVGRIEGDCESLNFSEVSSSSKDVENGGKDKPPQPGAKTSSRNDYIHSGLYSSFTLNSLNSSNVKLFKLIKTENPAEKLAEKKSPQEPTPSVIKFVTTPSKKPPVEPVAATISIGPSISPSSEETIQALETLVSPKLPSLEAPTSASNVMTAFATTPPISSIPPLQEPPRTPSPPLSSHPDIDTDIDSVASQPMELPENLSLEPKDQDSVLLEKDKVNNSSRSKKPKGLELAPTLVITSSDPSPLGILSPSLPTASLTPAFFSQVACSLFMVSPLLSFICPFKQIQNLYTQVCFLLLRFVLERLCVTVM
Outline: as §1

[16] = target: T10, ETV2 (Homo sapiens, UniProt O00321 1-342); conditions: protein: recombinant; tags: N-terminal GST; dsDNA, one strand shown
T10 sequence: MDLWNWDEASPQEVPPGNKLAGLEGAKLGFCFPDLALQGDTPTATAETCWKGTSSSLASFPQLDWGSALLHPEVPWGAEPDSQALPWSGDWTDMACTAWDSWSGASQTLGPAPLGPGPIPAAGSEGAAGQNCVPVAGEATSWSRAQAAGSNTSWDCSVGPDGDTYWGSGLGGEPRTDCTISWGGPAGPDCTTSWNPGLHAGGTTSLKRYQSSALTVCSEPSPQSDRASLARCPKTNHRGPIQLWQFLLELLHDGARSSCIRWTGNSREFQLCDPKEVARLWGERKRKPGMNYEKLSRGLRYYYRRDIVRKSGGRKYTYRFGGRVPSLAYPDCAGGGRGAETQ
Outline: as §1

[17] = target: T11, ELF3 (Homo sapiens, UniProt P78545 1-371); conditions: protein: recombinant; tags: N-terminal GST; dsDNA, one strand shown
T11 sequence: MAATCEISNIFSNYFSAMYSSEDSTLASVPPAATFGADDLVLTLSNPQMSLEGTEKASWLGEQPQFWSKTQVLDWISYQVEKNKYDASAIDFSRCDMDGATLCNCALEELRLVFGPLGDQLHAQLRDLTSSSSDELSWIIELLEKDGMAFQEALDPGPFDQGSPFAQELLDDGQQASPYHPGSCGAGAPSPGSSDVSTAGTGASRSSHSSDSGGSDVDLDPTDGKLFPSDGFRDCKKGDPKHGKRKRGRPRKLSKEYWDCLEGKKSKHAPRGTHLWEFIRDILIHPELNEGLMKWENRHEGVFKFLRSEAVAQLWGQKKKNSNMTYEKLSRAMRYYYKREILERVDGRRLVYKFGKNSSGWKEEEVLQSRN
Outline: as §1

[18] = target: CRX (Homo sapiens, UniProt O43186 1-299); conditions: protein: recombinant; tags: N-terminal GST; dsDNA, one strand shown
Chain of CRX (O43186 whole entry): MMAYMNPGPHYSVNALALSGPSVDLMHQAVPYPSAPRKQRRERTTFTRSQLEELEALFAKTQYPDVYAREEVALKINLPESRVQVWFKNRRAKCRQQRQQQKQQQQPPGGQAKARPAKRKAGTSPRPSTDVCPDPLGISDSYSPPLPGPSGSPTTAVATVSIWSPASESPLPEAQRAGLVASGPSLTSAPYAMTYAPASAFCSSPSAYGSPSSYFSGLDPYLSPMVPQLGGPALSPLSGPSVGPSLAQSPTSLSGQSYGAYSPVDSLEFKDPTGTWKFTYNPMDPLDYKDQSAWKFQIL
Outline: as §1

[19] = target: ETV1 (Homo sapiens, UniProt P50549 1-477); conditions: protein: recombinant; tags: N-terminal GST; dsDNA, one strand shown
Chain of ETV1 (P50549 whole entry): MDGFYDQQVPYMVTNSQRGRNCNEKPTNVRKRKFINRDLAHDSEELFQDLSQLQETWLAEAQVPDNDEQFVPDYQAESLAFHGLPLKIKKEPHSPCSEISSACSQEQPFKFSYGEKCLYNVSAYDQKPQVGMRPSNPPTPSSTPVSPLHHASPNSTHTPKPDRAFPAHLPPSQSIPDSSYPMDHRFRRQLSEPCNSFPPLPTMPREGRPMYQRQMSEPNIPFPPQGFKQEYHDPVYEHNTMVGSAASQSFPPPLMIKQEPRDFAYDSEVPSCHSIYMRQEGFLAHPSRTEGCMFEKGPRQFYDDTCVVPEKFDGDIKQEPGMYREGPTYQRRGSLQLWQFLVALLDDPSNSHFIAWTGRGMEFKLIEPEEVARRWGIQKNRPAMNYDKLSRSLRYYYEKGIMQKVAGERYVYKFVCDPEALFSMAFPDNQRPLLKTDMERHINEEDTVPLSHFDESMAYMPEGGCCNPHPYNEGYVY
Outline: as §1

TAGTTA was tested, and the binding signal [1] was 1.19 fold enrichment (6-mer frequency, TF over GST control), the binding signal [2] was 1.2 fold enrichment (6-mer frequency, TF over GST control) and the binding signal [3] was 1.2 fold enrichment (6-mer frequency, TF over GST control). The binding signal [4] was 1.12 fold enrichment (6-mer frequency, TF over GST control), the binding signal [5] was 1.11 fold enrichment (6-mer frequency, TF over GST control) and the binding signal [6] was 1.12 fold enrichment (6-mer frequency, TF over GST control). For the same sequence, the binding signal [7] was 1.09 fold enrichment (6-mer frequency, TF over GST control), the binding signal [8] was 1.19 fold enrichment (6-mer frequency, TF over GST control) and the binding signal [9] was 1.12 fold enrichment (6-mer frequency, TF over GST control). The binding signal [10] was 1.07 fold enrichment (6-mer frequency, TF over GST control), the binding signal [11] was 1.19 fold enrichment (6-mer frequency, TF over GST control) and the binding signal [12] was 1.26 fold enrichment (6-mer frequency, TF over GST control). For the same sequence, the binding signal [13] was 1.11 fold enrichment (6-mer frequency, TF over GST control), the binding signal [14] was 1.15 fold enrichment (6-mer frequency, TF over GST control) and the binding signal [15] was 1.26 fold enrichment (6-mer frequency, TF over GST control). For the same sequence, the binding signal [16] was 1.09 fold enrichment (6-mer frequency, TF over GST control), the binding signal [17] was 1.29 fold enrichment (6-mer frequency, TF over GST control) and the binding signal [18] was 1.54 fold enrichment (6-mer frequency, TF over GST control). The binding signal [19] was 1.05 fold enrichment (6-mer frequency, TF over GST control).
